From PMC4336329 (PLoS ONE, 2015)
Among all 310,000 compounds or so, about 14,000 (4.5%) showed an effect of 50% or more. Effects have a minus sign here. This is one part of a sample in which strong results are shown more often than they occur.

Biological target: human ether-à-go-go-related gene (hERG) potassium channel (human, UniProt Q12809)
Test: primary screen, population patch clamp on CHO cells stably expressing hERG; higher = less effect of the substance
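Note: peak tail current of the secondary pulse compared with the same well before compound.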

Sequence of human ether-à-go-go-related gene (hERG) potassium channel (Q12809 whole entry, looked up): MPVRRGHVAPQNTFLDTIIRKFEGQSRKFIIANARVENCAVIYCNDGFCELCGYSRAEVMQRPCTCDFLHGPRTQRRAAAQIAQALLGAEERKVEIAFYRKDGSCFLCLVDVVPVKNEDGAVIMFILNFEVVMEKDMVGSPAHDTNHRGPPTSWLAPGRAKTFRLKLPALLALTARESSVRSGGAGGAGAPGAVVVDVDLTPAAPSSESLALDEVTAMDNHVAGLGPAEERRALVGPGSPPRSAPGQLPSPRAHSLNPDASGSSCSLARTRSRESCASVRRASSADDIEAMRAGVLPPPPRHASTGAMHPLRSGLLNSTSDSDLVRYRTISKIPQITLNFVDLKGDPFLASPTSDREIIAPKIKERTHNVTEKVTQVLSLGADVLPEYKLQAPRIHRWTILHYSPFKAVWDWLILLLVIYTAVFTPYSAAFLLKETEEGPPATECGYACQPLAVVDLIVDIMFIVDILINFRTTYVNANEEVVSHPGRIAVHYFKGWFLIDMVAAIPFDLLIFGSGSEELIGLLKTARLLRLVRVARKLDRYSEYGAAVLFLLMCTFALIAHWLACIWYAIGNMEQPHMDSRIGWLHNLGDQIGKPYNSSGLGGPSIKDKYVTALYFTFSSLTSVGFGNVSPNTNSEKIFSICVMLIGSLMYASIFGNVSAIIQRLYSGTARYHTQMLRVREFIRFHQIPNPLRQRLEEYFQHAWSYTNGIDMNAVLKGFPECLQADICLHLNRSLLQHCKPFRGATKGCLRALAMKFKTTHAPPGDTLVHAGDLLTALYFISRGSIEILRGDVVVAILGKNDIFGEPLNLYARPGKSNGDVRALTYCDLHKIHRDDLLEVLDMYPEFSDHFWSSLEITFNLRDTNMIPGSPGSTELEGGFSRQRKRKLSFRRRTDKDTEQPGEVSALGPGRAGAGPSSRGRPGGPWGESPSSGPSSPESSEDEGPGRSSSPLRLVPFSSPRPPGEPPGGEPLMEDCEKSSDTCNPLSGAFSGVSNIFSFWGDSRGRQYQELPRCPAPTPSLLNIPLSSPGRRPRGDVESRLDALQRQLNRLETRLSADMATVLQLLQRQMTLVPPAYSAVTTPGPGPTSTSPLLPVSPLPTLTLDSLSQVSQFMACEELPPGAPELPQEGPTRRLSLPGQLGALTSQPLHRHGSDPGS

Row | SMILES | hERG current change (%, negative = inhibition) at 10uM
1 | CCN(CC)C(=S)Nc1ccc(OC(F)F)cc1 | -28.6%
2 | COc1ccc(C(=O)CCN2CCC(C)CC2)cc1.Cl | -30%
3 | CCOc1ccc(CN2CCN(Cc3cnc(-c4ccccc4)s3)CC2CCO)cc1 (centres unmarked) | -90.7%
4 | COc1ccc(C[C@H]2CN3C(=NC[C@H]3C)N2CCNC(=O)CCC2CCCCC2)cc1 | -69%
5 | CC(NC(=O)C1C(=O)N(CCO)C2(C)CC1c1ccccc1O2)c1ccccc1 (centres unmarked) | -14.4%
6 | Cc1cc(N2CCCC2)nc2ccc(NC(=S)NC(C)C)cc12 | -71.6%
7 | CCOc1ccc(C2CC(c3ccc(CC)cc3)Nc3nc(N)nn32)cc1 (centres unmarked) | 1.96%
8 | O=C1CN(c2ccc(Cl)cc2)C2(CCCCC2)S1 | 4.49%
9 | COc1ccc(OCc2cc(C(=O)NC(C)Cc3cccnc3)no2)c(Cl)c1 (centres unmarked) | -36.3%
10 | O=C(OCn1nnc2ccccc2c1=O)c1ccc2c(=O)n3c(nc2c1)CCC3 | -7.06%
11 | CC(C)CNC(=O)C(=O)NCC(c1ccc2c(c1)OCO2)N1CCOCC1 (centres unmarked) | 6.81%
12 | COCCn1c(C)nnc1SCC(=O)NNC(=O)c1ccc(Cl)cc1 | 16.4%
13 | COc1ccc2c(c1OC)C(=O)OC2C1c2c(cc3c(c2OC)OCO3)CCN1C.Cl.O (centres unmarked) | -13.7%
14 | COc1ccc(C(=S)N2CCOCC2)cc1OC(=O)c1cccc([N+](=O)[O-])c1 | -39.9%
15 | O=C(OCc1c(F)cccc1Cl)c1cc([N+](=O)[O-])ccc1N1CCOCC1 | 3.43%
16 | CC(C)=CCN1CCN(Cc2ccc(C)s2)CC1CCO (centres unmarked) | -16.1%
17 | COc1ccc(C(=O)NN/C(C)=C/C(=O)c2ccccc2)cc1 | 4.41%
18 | COc1ccc(N2C(=O)C(CN3CCN(C)CC3)C2c2ccccc2)cc1 (centres unmarked) | -16%
19 | COC(=O)c1sccc1NC(=O)Nc1ccc(OC)cc1OC | -20.3%
20 | CCOc1ccc(S(=O)(=O)NCCC(=O)OCC(=O)Nc2cc(C)on2)cc1 | -44.1%
21 | O=C(Nc1ccccc1C(=O)N1CCCC1)c1cccc(S(=O)(=O)N2CCCCCC2)c1 | -39.3%
22 | Nc1ccc(C(=O)N2CCN(S(=O)(=O)c3ccc(Cl)cc3)CC2)cc1[N+](=O)[O-] | -46.1%
23 | O=C1CC(c2ccco2)CC(O)=C1C=NCCN1CCN(C(=S)Nc2ccccc2)CC1 (centres unmarked) | -54.1%
24 | CCOC(=O)C1=C(C)Nc2nc(SCC)[nH]c(=O)c2C1c1ccncc1 (centres unmarked) | -7.65%

Row | SMILES | hERG current change (%, negative = inhibition) at 10uM
25 | NC(N)=N/N=C/c1ccc(OS(=O)(=O)c2ccccc2)cc1 | -55.6%
26 | COC(C(=O)Nc1ccnn1C1CCN(Cc2ccc(C)o2)CC1)c1ccccc1 (centres unmarked) | -2.65%
27 | Cc1cccc(N2CCN(CCc3ccccc3)CC2)c1C | -75.1%
28 | Cc1ccc(-c2nnc(N3CCCCCC3)c3ccccc23)cc1 | 1%
29 | O=C(c1ccc([N+](=O)[O-])cc1[N+](=O)[O-])N1CCCC1 | 5.62%
30 | O=C(O)C(=O)O.OC(COCc1ccc(Cl)cc1)CN1CC=C(c2ccccc2)CC1 (centres unmarked) | -77.2%
31 | Cc1nonc1C(=O)N1CCCC(N2CCN(c3ccc(F)cc3)CC2)C1 (centres unmarked) | -51.8%
32 | O=C(CSc1nncn1-c1cccnc1)Nc1cccc(C(F)(F)F)c1 | -57.7%
33 | COc1cc(-c2nc3c[n+](CC(=O)c4ccccc4)ccc3n2C)cc(OC)c1OC.[Br-] | 0.461%
34 | O=C(Nc1nccs1)c1cc2sccc2n1Cc1ccc(Cl)cc1 | -2.4%
35 | COC(=O)c1c(SCc2cccc3ccccc23)nc(=O)[nH]c1C | 7.87%
36 | C=CCNC(=O)C1CCCN(S(=O)(=O)c2ccc(-n3cnnn3)cc2)C1 (centres unmarked) | -27.5%
37 | COc1ccc2[nH]c(C(=O)Nc3ccc(F)cc3Br)cc2c1 | 11.7%
38 | C#CCn1ccc(O)c(Cc2c(F)cccc2Cl)c1=O | 8.2%
39 | CCSc1nnc2n(-c3ccc(OC)cc3)c(=O)c3c4c(sc3n12)CCCC4 | -6.75%
40 | CCCCCC(=O)N/N=C/c1ccc([N+](=O)[O-])o1 | -26.2%
41 | CCN1CCN(c2cc(C)c3cc(NC(=S)N4CCCC(C)C4)ccc3n2)CC1 (centres unmarked) | -51.3%
42 | Cc1cc(NC(=O)C2CCCN(S(=O)(=O)c3c(C)noc3C)C2)no1 (centres unmarked) | -0.534%
43 | CC(C)N(C(=O)c1sc2cc([N+](=O)[O-])ccc2c1Cl)C(C)C | -13.4%
44 | Cc1ccc(N2CN(CCC3=CCCCC3)CNC2=S)cc1 | 18%
45 | CN1CCN(CCCCC(=O)c2ccccc2)CC1.Cl | -0.477%
46 | COc1ccc(NC(=S)N(CCO)Cc2ccccc2)cc1 | 2.34%
47 | CCN1CCCC1CNC(=O)C(=O)NC1CC1 (centres unmarked) | 10.3%
